FMDV antiviral = foot and mouth disease virus antiviral activity. hit rate 1.2% among 410,000. Potency, µM (highest dose often 57.9 µM), inactives show at the top dose activity change, negative = inhibition, hits mostly inhibitors. FMDV antiviral cell-based qHTS; calls by dose curve; tested in HEK293T cells; further: read-out not given here; potency means the concentration at half of the fitted maximal effect; nearly all actives have a fitted effect of over 45% in size
MARV entry inh = Marburg virus entry inhibition; Marburg virus pseudotyped entry inhibition, cell reporter; hit rate 1.8% among 300,000; Potency, µM (doses to about 37.8 µM), for the others: top-dose activity change, negative = inhibition, most hits filed as inhibitors; calls by dose curve; tested in HEK293 cells; further: potency means the concentration at half of the fitted maximal effect
LASV entry inh = blocks Lassa virus binding to or entry into cells | Lassa virus pseudotype entry inhibition, cell reporter | Potency, µM (titrated, usually from 37.9 µM), inactives show top-dose activity change, negative = inhibition, most hits filed as inhibitors | hit rate 1.2% among 300,000 | AID 540256; calls by dose curve; tested in HEK293 cells; further: potency means the concentration at half of the fitted maximal effect; nearly all actives have a fitted effect of over 50% in size
Vaccinia mCherry = inhibitors of vaccinia virus infection (mCherry reporter signal); Vaccinia virus mCherry reporter infection, fluorescence; Potency, µM (titrated, usually from 36.5 µM), inactives show top-dose activity change, negative = inhibition, actives largely listed as inhibitors; hit rate 0.63% among 310,000; calls by dose curve; tested in A549 cells; further: potency means the concentration at half of the fitted maximal effect; nearly all actives have a fitted effect of over 35% in size
Vaccinia Venus = inhibitors of vaccinia virus (Venus reporter) | hit rate 0.46% among 330,000 | Potency, µM (highest dose often 36.5 µM), for inactives: at the top dose activity change, negative = inhibition, most hits filed as inhibitors | Vaccinia virus Venus reporter expression, fluorescence; calls by dose curve; tested in A549 cells; further: potency means the concentration at half of the fitted maximal effect; nearly all actives have a fitted effect of over 30% in size
HCMV inh = inhibitors of human cytomegalovirus; HFF cells, HCMV-luciferase reporter, 72 h; hits give low values; AID 1259415; activity change, negative = inhibition, % at 57.5 µM; hit rate 4.5% among 410,000; in the data active means activity change below about -60%; inconclusive means no clear call, values can overlap the other calls; inactive means above about -39%
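Human foreskin fibroblasts infected with luciferase-reporter HCMV at MOI 1 PFU/cell, compounds at two doses. Luciferase measured 72 h post infection; normalized to buffer-only basal and Salinomycin (10uM) controls.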
* = called active by the depositor; i = inactive; ? = inconclusive; . = not tested or not shown; [ ] = remark or other dose. An excerpt weighted towards active compounds, which were near 6.5% of everything screened. On the % scale 0 is the no-effect control and ±100 the full control effect.

SMILES | FMDV antiviral | MARV entry inh | LASV entry inh | Vaccinia mCherry | Vaccinia Venus | HCMV inh
Cc1ccc2[nH]c(=O)c(C(c3nnnn3C3CCCC3)N3CCCc4ccccc43)cc2c1 (stereo unspecified) | 5% | 5.8µM* | ? | . | . | 133
Cc1cc(O)c(C=O)c2c1C(=O)Oc1c(COC(=O)/C=C/C(=O)O)c(O)c(C(=O)O)c(C)c1O2 | -15% | . | . | -7% | -15% | .
Cc1c(C(=O)NCC2CCCN(C)C2)cnn1-c1ncc2c(n1)-c1ccccc1CCC2 (stereo unspecified) | 0% | . | . | -15% | -12% | .
CC(C)n1ncc2c(C(=O)N3CCN(c4ccc(F)cc4)CC3)cc(-c3ccccc3)nc21 | 7% | . | . | . | . | -70*
COc1ccccc1/C=C1\SC(=S)N(CCC(=O)NCCc2ccc(O)cc2)C1=O | -14% | ? | ? | ? | ? | -75*
Cc1nc(N2CCN(Cc3ccccc3)CC2)nc2c1C(=O)CC(C)C2 (stereo unspecified) | ? | -25% | ? | . | . | -37
Cc1cc(C)n2nc(C(=O)OCC(=O)NC(=O)c3ccccc3)nc2n1 | -13% | 0%[46.1 µM] | -10% | -14% | -5% | -5
CCOc1ccccc1C(=O)Nc1cc2c(cc1N1CCCC1)n(CC)c(=O)n2CC | ? | . | . | . | . | -35
CCN(Cc1ccccc1)S(=O)(=O)c1ccc(C(=O)N(CCCN(C)C)c2nc3c(C)c(C)ccc3s2)cc1 | -14% | 6.3µM* | 2.8µM* | 11µM* | ? | -16
C=CCOC(=O)C(C(C)=O)[C@@H](NC(=O)OC)c1ccc2ccccc2c1 (stereo partly specified) | . | 23%[14.2 µM] | . | . | . | .
NC(=O)CC(NC(=O)Cc1ccc(Br)cc1)c1ccc(N2CCN(c3ccccc3)CC2)c([N+](=O)[O-])c1 (stereo unspecified) | ? | . | . | ? | ? | -62*
CCCCCCCCCn1ccc(=N)cc1 | 20µM* | ? | ? | -17% | ? | -95*
COc1ccccc1NC(=O)CSc1nc(O)c(C/C=C/c2ccccc2)c(=O)[nH]1 | 0% | 1%[46.1 µM] | -2%[46.1 µM] | -1% | 1% | 11
CN(CC(=O)Nc1cccc(F)c1)C(=O)c1cccc(S(=O)(=O)N2CCN(c3ccccc3)CC2)c1 | ? | ? | -3% | ? | ? | -77*
CCC(C(=O)Nc1ccc(C(=O)OC)cc1)n1c(=O)c(-c2ccccc2NC(C)=O)nc2ccccc21 (stereo unspecified) | -12% | -2%[46.1 µM] | 0%[46.1 µM] | i | -16% | -35
Cc1nc(N2CCN(c3ccccn3)CC2)c2c(C)c(C(=O)Nc3ccccc3F)sc2n1 | ? | ? | ? | -9% | -7% | 2
O=c1[nH]c(O)c(N=Nc2ccc3c(c2)OCCO3)c(=O)[nH]1 | ? | ? | ? | -9% | 3% | -82*
O=S(=O)(c1ccc(-c2csc(=Nc3ccc(F)cc3)n2CCCCCCO)cc1)N1CCCC1 | 25µM* | ? | ? | ? | -28% | -101*
O=C1O[C@@H](N2CCN(C/C=C\c3ccccc3)CC2)c2ccccc21 | . | 3% | . | . | . | .
CCOC(=O)c1c(C)[nH]c(C(=O)N2CCN(c3ccc(OC)cc3)CC2)c1C | 28% | ? | 7.9µM* | ? | -18% | -35
CC(C)(C)c1ccc(C(=O)N2CCC3(CC2)CC3C(=O)NCCc2ccccn2)cc1 (stereo unspecified) | 26% | . | . | -15% | -8% | .
O=C1c2cccc(OCC(=O)N3CCCc4ccccc43)c2CCN1Cc1ccc(F)cc1 | 20µM* | ? | ? | -8% | -12% | -40
O=C(CCS(=O)(=O)c1ccc(Cl)cc1)Nc1nnc(-c2cccs2)o1 | -2% | -13%[46.1 µM] | ? | ? | ? | -12
COc1cccc(C(=O)COc2cccc(NC(=O)c3cccc([N+](=O)[O-])c3)c2)c1 | 28µM* | ? | ? | . | ? | ?
CCCCc1nn2c(=O)cc(COC(=O)c3ccccc3NC(=O)c3ccccc3OC)nc2s1 | 0% | . | 16%[46.1 µM] | -11% | -2% | -8
SMILES | FMDV antiviral | MARV entry inh | LASV entry inh | Vaccinia mCherry | Vaccinia Venus | HCMV inh
Cc1cc(C(C)(C)C)ccc1OCCOCCN1CCCC1 | -12% | 8.2µM* | ? | -3% | -22% | -29
COc1cc(COCC(O)CN2C(C)CCCC2C)cc(OC)c1OC (stereo unspecified) | -10% | . | . | . | . | 9
CN(C)S(=O)(=O)n1cc(/C=C(\NC(=O)c2ccccc2)C(=O)NCCCn2ccnc2)c2ccccc21 | 41% | -2%[46.1 µM] | 1%[46.1 µM] | 4% | -1% | -35
COc1ccccc1-c1ccnc(-n2ncc(C(=O)NC(C)(C)CO)c2C2CC2)n1 | 26% | . | . | -3% | -16% | .
O=C(Nc1nnc(-c2ccc3c(c2)CCCC3)o1)c1ccccc1Cl | 5% | . | . | ? | -29% | 32
COc1ccccc1NC(=O)CSc1nc2n[nH]c(C)c2c(=N)n1-c1ccccc1Cl | ? | 15µM* | ? | . | . | -7
COc1ccc(Cl)cc1NC(=O)Cn1cc(C(=O)c2ccncc2)c(=O)c2cc(C)ccc21 | -13% | . | -1%[46.1 µM] | -11%[7.34 µM] | -6%[7.34 µM] | 22
C[C@@H](NC(=O)c1ncn2c1c(=O)[nH]c1ccc(Br)cc12)c1ccccc1 | 0% | . | . | ? | ? | -100*
CCOC(=O)c1cccc(NC(=O)c2cc(C)nc3c2c(C)nn3-c2ccc(C)cc2)c1 | -22% | . | 0%[46.1 µM] | -11% | -18% | -2
CN=C1S/C(=C\c2cccn2-c2cccc(Br)c2)C(=O)N1C | 5% | -9% | 3% | . | . | -65*
COc1ccc(N(C(=O)c2snc(C(N)=O)c2N)C(C(=O)NC2CCCC2)c2ccco2)cc1 (stereo unspecified) | -5% | ? | -27%[46.1 µM] | -3% | -11% | -38
CCn1c(=O)cc(OCC(=O)N2CCN(c3cccc(C)c3C)CC2)c2ccccc21 | 20µM* | 24%[46.1 µM] | ? | -14% | -25% | 13
CCOc1ccc(CCNC(=O)c2cc3sccc3n2CC)cc1OCC | ? | ? | 15µM* | -3% | -13% | -27
CC(Oc1cccc(Cl)c1)C(=O)Nc1nc(-c2ccccn2)cs1 (stereo unspecified) | ? | ? | ? | 11µM* | ? | -72*
O=C(Nc1ccccc1SCC1CSc2nc3ccccc3c(=O)n21)c1ccccc1Cl (stereo unspecified) | -2% | ? | ? | . | 25% | ?
CCc1ccc(NC(=O)CC2C(=O)N(c3ccc(Cl)cc3)C(=O)N2Cc2ccco2)cc1 (stereo unspecified) | 6% | . | -27%[46.1 µM] | -12% | -14% | 23
O=C(NC1CCCC1)C1CCN(C(=O)NCc2ccccc2)CC1 | -22% | . | . | . | . | -63*
COCCNCC1C(Oc2ccc(Cl)cc2)C(=O)N1c1ccccc1C (stereo unspecified) | -18% | ? | -19% | i | -20% | -16
CCCC(=O)N1CCN(c2nc3ccc(Br)cc3s2)CC1 | 3% | . | . | . | . | -68*

Source: PubChem BioAssay
